This is a sample that favours compounds with a hit; in the whole collection about 1.7% have one here.
p53ts 32C kill: qHTS Screen for Compounds that Selectively Target Cancer Cells with p53 Mutations: Cytotoxicity of p53ts Cells at the Permissive Temperature. H1299-p53A138V at 32C, ATP luminescence viability, 24 h. Potency, µM (top dose mostly 46.1 µM), for the others: at the highest dose activity change, negative = cytotoxicity, actives largely listed as cytotoxic. hit rate 0.93% among 130,000. AID 924, 2007;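 further: 0% = DMSO and -100% = full killing by reference compound; nearly all actives have a fitted effect of over 55% in size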
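Viability by ATPlite luminescence after 24 h compound treatment (up to 46 uM) at the permissive 32C. Cells are H1299 carrying p53 A138V. Scale runs from DMSO basal to 100 uM tamoxifen as full kill; AC50 from Hill fits.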
Imprint erasure: qHTS Assay for Compounds that Induce Erasure of Genomic Imprints. mouse ES Peg3-LacZ reporter, beta-gal luminescence, 40 h. Potency, µM (titrated, usually from 60.7 µM), inactives show at the top dose activity change, positive = activation, most hits filed as activators. hit rate 0.02% among 110,000
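Gelatin-coated wells received 300 freshly trypsinized female ES cells with a Peg3LacZ-Neo reporter on the maternal allele, then incubated 40 hours at 37C. BetaGlo was added for 5 minutes at room temperature before a single luminescence read.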
IkB sig inh: IkB Signaling. hit rate 0.04% among 110,000. Potency, µM (titrated, usually from 57.1 µM), for inactives: at the top dose IkBa stabilization activation. ABC-DLBCL IkBa-CBG/CBR dual luciferase ratio, 4 h; response scale: scaled: untreated 0%, proteasome inhibitor 100%. AID 445, 2006; active means well fitted curve in the direction sought with a large enough effect in the signal ratio, not every such curve was filed as active; inconclusive means small, poorly fitted or top-dose-only effect, or a change in a side signal; the % refers to the signal ratio;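 further: the direction sought is a rising ratio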
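Curves were fitted separately to fusion (green), unfused (red) and ratio luminescence, then classed by r2, magnitude and activity. Cells: OCI-Ly3, 4 h compound plus doxycycline at 37C; 10 uM MG-132 defined full response.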
p53ts 39C tox: qHTS Screen for Compounds that Selectively Target Cancer Cells with p53 Mutations: Cytotoxicity of p53ts Cells at the Nonpermissive Temperature. H1299-p53A138V viability at 39C, ATP luminescence, 24 h. Potency, µM (highest dose often 46.1 µM), for the others: top-dose activity change, negative = cell killing, actives largely listed as cytotoxic. hit rate 1.5% among 130,000. AID 902, 2007; further: on the % scale 0 is the no-effect control and ±100 the full control effect; nearly all actives have a fitted effect of over 55% in size
The depositor's hits bear a star; ? = inconclusive; / = not tested or not shown; ! = a repeat was not active; [ ] = another dose, or the depositor's remark. Unless noted, the call rests on the fitted dose curve; in most records, active means well fitted curve in the direction sought with a large enough effect; inconclusive means small, poorly fitted or top-dose-only effect, or another doubt; inactive means no such curve, though single readings can be large; an effect the other way counts as inactive or inconclusive. Potency means the concentration at half of the fitted maximal effect.

SMILES | p53ts 32C kill | Imprint erasure | IkB sig inh | p53ts 39C tox
O=C(COC(=O)c1ccco1)Nc1ccc2c(c1)OCCO2 | 3% | -2% | 0% | -2%
Cc1ccc(OC(=O)CSc2nnc(-c3ccc4c(c3)OCO4)o2)cc1 | 0% | -13%[10.9 µM] | 2% | -7%
CCNC(=O)[C@@H]1O[C@@H](n2cnc3c(N)nc(NCCc4ccc(CCC(=O)O)cc4)nc32)[C@H](O)[C@@H]1O | 13% | / | ? | 11%
CCC1(C)CC(=O)c2c(ccc3oc(C(=O)NCc4ccccc4)c(C)c23)O1 (centres undefined) | -15% | 12%[10.9 µM] | ? | -18%
CCCN1CCN(CCCNC(=O)c2ccc3c(c2)sc2nc(-c4ccc(OCC)cc4)cn23)CC1 | ? | -30%[10.9 µM] | ? | 13µM*
CCOc1ccc(NC(=O)Cn2cnc3c(oc4ccccc43)c2=O)cc1 | -1% | -19%[10.9 µM] | ? | -6%
CC(C)NC(=O)c1ccc(CSc2nc3ccncc3n2Cc2cccc(F)c2)cc1 | -2% | -7%[10.9 µM] | ? | -7%
Cc1ccc(C(=O)CC2(O)C(=O)N(CCc3ccccc3)c3ccc(Cl)cc32)cc1 (centres undefined) | ? | -12%[10.9 µM] | ? | 16µM*
COc1ccc(C)cc1NC(=O)Nc1cccc(OCc2cc(=O)n3ccc(C)cc3n2)c1 | -8% | -11%[10.9 µM] | ? | -1%
CCCn1cc(S(=O)(=O)c2cccc(Cl)c2)c(=O)c2cc(F)c(N3CCN(CC)CC3)cc21 | -7% | / | / | /
CCc1ccc(NC(=O)Cn2cc(S(=O)(=O)c3ccc(F)cc3)c(=O)c3cc(OC)ccc32)cc1 | ? | -5%[10.9 µM] | 9% | 13µM*
COc1ccccc1CNc1ncnc2ccc(-c3ccc(C(=O)N(C)C)cc3)cc12 | 14% | -11% | -3%[11.4 µM] | -6%
CCOC(=O)CN(Cc1ccccc1)C(C(=O)NC1CCCCC1)c1ccccc1 (centres undefined) | -28% | 11%[10.9 µM] | ? | 2.5µM*
Cc1ccc(NC(=O)c2ccccc2)s1 | 4µM* | -75% | 13% | 7.9µM*
COc1ccc(CNC(=O)C2CCN(c3nnc(-n4cccc4CNc4ccc(C)cc4)s3)CC2)c(OC)c1 | 3% | -12%[10.9 µM] | ? | -15%
Cc1cc(C)cc(C(=O)N2CC(=O)Nc3ccc(Br)cc3C2c2ccccc2)c1 (centres undefined) | 45% | 6%[10.9 µM] | 0% | 1%
CS(=O)(=O)c1nc(-c2ccccc2)cc(C(F)(F)F)n1 | 6.3µM* | -35% | ? | ?
C[C@@H](C(=O)O)c1ccc(N2Cc3ccccc3C2=O)cc1 | 10µM* | -82%[16.8 µM] | ? | 5µM*
CCOCc1cc(CN2CCN(c3cccc(Cl)c3)CC2)c(O)c2ncccc12 | -7% | ? | 23% | 3.2µM*
COc1cc(NC(=O)c2cc(-c3ccc(Cl)c(Cl)c3)on2)cc(OC)c1OC | -26% | -10%[10.9 µM] | 11% | 20µM*
O=C(Cn1cnc2onc(-c3ccc(F)cc3)c2c1=O)Nc1ccc(F)c(Cl)c1 | -1% | 14%[10.9 µM] | ? | 13µM*
COc1ccc(Cn2c(-c3ccc(OC)cc3)nc3ccccc32)cc1 | 7% | / | / | 1%
CN(CCCNC(=O)c1cc2c(Cl)nc3ccccc3c2s1)Cc1ccccc1 | 3% | -8%[10.9 µM] | ? | ?
Cc1cc(C(=O)Nc2sc3c(c2C#N)CCC(C)C3)no1 (centres undefined) | 1% | -13% | -1% | -3%
COc1ccc(-c2nc3nc(C)cc(Nc4cccc(C(F)(F)F)c4)n3n2)cc1 | 10% | -3%[10.9 µM] | 0% | -19%
SMILES | p53ts 32C kill | Imprint erasure | IkB sig inh | p53ts 39C tox
Cc1nc2c(c(C)c1CCC(=O)N1CCN(c3ccccc3)CC1)c(=O)n(C)c(=O)n2C | 1% | -10%[10.9 µM] | -1% | -11%
C=CCc1ccccc1OCCSc1nc(-c2ccc(C(C)(C)C)cc2)nc2cc(=O)[nH]n12 | ? | -2%[10.9 µM] | 0% | 10µM*
O=C(Nc1nc2c(s1)CCCC2)c1cccs1 | 10µM* | / | ? | 10µM*
Cc1[nH]c2ccccc2c1SCC(=O)N1CCOCC1 | -5% | -37% | 1% | 13µM*
Cc1ccc(C)c(NC(=O)c2cc(=O)c3cc(C)cc(C)c3o2)c1 | 1% | 8%[10.9 µM] | 0% | -18%
CC1CC[C@@]2(C(=O)O)CC[C@]3(C)C(=CCC4[C@@]5(C)CCC(O)C(C)(C)C5CC[C@@]43C)C2C1C (some centres undefined) | 8% | -18% | / | 8%
Cc1cc(C(=O)CN2C(=O)c3ccccc3S2(=O)=O)c(C)n1-c1ccccc1 | 13µM* | -61% | ? | 7.9µM*
Cc1nn2cc(-c3ccccc3)nc2s1 | 10µM* | -86% | ? | 10µM*
COc1ccc(NC(=O)C2CCC(CNS(=O)(=O)c3ccc(Br)s3)CC2)cc1OC (centres undefined) | -7% | -7%[10.9 µM] | 2% | -30%
O=C(Nc1ccc2oc(-c3ccccc3F)nc2c1)c1ccc2c(c1)OCCO2 | 13µM* | -24% | ? | -29%
CSc1ccc2c(c1)[C@H](N1CCN(C)CC1)Cc1ccccc1S2 | 25µM*! | -20% | ? | 32µM*
CCc1ccc(NC(=O)CSc2nc3n[nH]c(C)c3c(=N)n2-c2ccccc2C)cc1 | -11% | -10%[10.9 µM] | 2% | 10µM*
O=C1c2ccccc2N(Cc2ccc(Cl)cc2)C2=NCCN12 | 8% | / | / | 7%
COc1ccc2c(c1)[N+](=O)C(/C(C)=N/NC(N)=S)=C(C)[N+]2=O | / | -1%[10.9 µM] | / | /
CCCn1c(C)nc2c(Nc3ccccc3)nc(C)nc21 | 6% | -4% | / | -3%
Cc1cc(N2CCN(C)CC2)nc2ccc(NC(=O)Nc3ccccc3Br)cc12 | 16µM* | -11%[10.9 µM] | 1% | 13µM*
CCCCOc1ccccc1C1CC(=O)Nc2cc(C)c(C)cc21 (centres undefined) | -16% | -14%[10.9 µM] | 0% | 10µM*
COc1ccc2c(c1)sc(N)[n+]2Cc1cc(C)cc2cccnc12 | -9% | / | / | 11µM*
Cc1nn2cc(-c3ccc(OC(C)C)cc3)nc2s1 | 13µM* | -63%[10.9 µM] | -4% | 10µM*
CCN(CC)CCOC(=O)c1ccc(NC(=O)c2nn(-c3ccc(C)cc3)c(=O)c3c2c2ccccc2n3C)cc1 | 4µM* | -31%[10.9 µM] | ? | 4µM*
COc1ccc(-c2cn3c(n2)sc2cc(C(=O)Nc4ccc(F)cc4Cl)ccc23)cc1 | -23% | -13%[10.9 µM] | ? | 20µM*
CCCNC(=O)c1cc(-c2ccc(O)cc2)on1 | ? | 0% | ? | ?
CCOc1ccc(N/C=C/C(=O)c2ccccc2)c([N+](=O)[O-])c1 | / | / | / | 5.6µM*
C[C@@]12C(=O)OC(=O)[C@@]1(C)[C@H]1CC[C@@H]2O1 | 149% | / | 4µM*! | 83%

Bioassay records deposited in PubChem by National Center for Advancing Translational Sciences (NCATS).
